# Experimental data from ChEMBL document CHEMBL4513216, “Probing the Open Global Health Chemical Diversity Library for Multistage-Active Starting Points for Next-Generation Antimalarials” (ACS Infect Dis, 2020).
# Screen size: about 69,000 compounds; about 8,600 (12%) showed an effect of 50% or more. What follows is part of a selection rich in strong results, with near analogues and random picks from the rest.
# Tested on: Plasmodium berghei
# Assay: Screen against P. berghei liver stage (PbLuc), transformed with Luciferase, at 10uM
# Assay type: functional, HepG2
# Settings: tested at 10 uM
row,SMILES,INHIBITION
1,CN(Cc1cnn(C)c1)C(=O)c1ccc(Cl)c(N2CCNC2=O)c1,18.4%
2,COc1ccc(-c2nccn2CC(O)CN2CCCC2)c(F)c1 (stereo unspecified),61.5%
3,CCS(=O)(=O)c1ccccc1N1CCC(NC(=O)C2CC2)CC1,-9.37%
4,COc1c(CNCc2ccc(S(C)(=O)=O)cc2)c(C)nn1C,-31.8%
5,CNC(=O)CN(C(=O)c1cc(C(C)C)no1)c1cccc(F)c1,-10.5%
6,c1cc(CNCC2CNc3ccnn3C2)cc(N2CCOCC2)n1 (stereo unspecified),62.1%
7,CC(C)c1ccc(O)c(C(=O)N2CCN(Cc3cscn3)CC2)c1,54.9%
8,O=C(c1c2c(NCC3CC3)ncnc2n2ccccc12)N1CCOCC1,50.7%
9,N#CCCN(CC1CCCO1)C(=O)c1ccc(C#N)cc1 (stereo unspecified),-5.31%
10,CC(NCc1cc(O)c2cccc(F)c2n1)c1ccc(S(C)(=O)=O)cc1 (stereo unspecified),15.1%
11,COCCNC(=O)NC(C)COc1ccc(F)cc1F (stereo unspecified),-2.48%
12,CCc1cnc(N2CCCC(CCC(N)=O)C2)nc1 (stereo unspecified),17.9%
13,CO[C@H]1CN(C(C)C)C[C@@H]1NC(=O)Nc1cccc(SC)c1,12.6%
14,Cc1ccc(N2CC[C@@H]3CN(Cc4cccc(C)n4)C[C@@H]3C2)nn1,-2.41%
15,Cc1ccc(CN2CC[C@@H](NS(C)(=O)=O)[C@@H]2Cc2ccncc2)o1,-7.94%
16,COc1ccc(CCNC(=O)NCc2cccc(C(N)=O)c2)cc1OC,37.4%
17,Cc1cccc(CN2CCCC3(CCN(C4CCSCC4)C3)C2=O)c1 (stereo unspecified),39.9%
18,CCN1CCN(C)C(=O)C12CCN(Cc1cccc(C)c1)CC2,39.5%
19,COc1ccc2nnc(CCCC(=O)NCc3ccccc3)n2n1,44.4%
20,Cc1nnsc1C(=O)NCCn1ccc(-c2ccncc2)n1,61.5%
21,COc1ccc(CNCc2ccnc(N3CCCC3)c2)c(OC)c1,41.45%
22,CN(C)c1ncc(CNC(=O)Nc2ccccc2C(F)(F)F)n1C,36.9%

row,SMILES,INHIBITION
1,c1ccc(-c2nc(CCNC3CCOC4(CCOCC4)C3)no2)cc1 (stereo unspecified),-6.34%
2,COc1ccc(CN2CCO[C@H]3CN(C(=O)C4CC4)CC[C@H]3C2=O)cc1,-47%
3,COCC(C)Nc1ccc(-c2nc(Cc3ccc(F)cc3)no2)cn1 (stereo unspecified),49%
4,COc1nn(C)c2c1CCCN(S(=O)(=O)c1cccc(C)c1)C2,80.2%
5,CC(C)N(CCNc1nc(C2CCCC2)nc2c1cnn2C)C(C)C,81.1%
6,COc1ccccc1C1Cn2c(C)cnc2CN1Cc1c[nH]nc1C (stereo unspecified),-14.2%
7,CC(CNC(=O)c1cnccn1)Oc1cccc(Br)c1 (stereo unspecified),10%
8,Cc1ccnc(NCCNC(=O)c2ccccc2NCC(=O)O)c1,11.6%
9,Cc1ccc(C(=O)N2CCn3c(COCC4CC4)cnc3C2C)nc1 (stereo unspecified),39.3%
10,Cc1cnn(CC2CN(Cc3noc(C4CC4)n3)CCO2)c1 (stereo unspecified),-12.2%
11,COc1ccc(COCC(O)CNC(=O)Cc2ccc(C)cc2)cc1 (stereo unspecified),11.2%
12,COc1ccc(Cl)cc1CS(=O)(=O)Cc1nc(C2CC2)no1,-3.96%
13,Cc1cccc(C2(NC(=O)CCCn3cncn3)CCCC2)c1,57.3%
14,CCCc1cc(NC2CCc3nc(C(C)C)nn3C2)n2ncnc2n1 (stereo unspecified),-5.65%
15,Cc1cccc(CS(=O)(=O)CC(=O)NCCCOC(C)C)c1,45%
16,Cc1cccc(N2CC3(CCN(Cc4nccn4C)C3)CC2=O)c1 (stereo unspecified),52%
17,O=C(c1ccc(O)cc1)N1C[C@@H]2CCN(c3cccnc3)C[C@@H]2C1,46.2%
18,FC(F)(F)CN1CCC(CNc2nc3ccccc3o2)C1 (stereo unspecified),24.8%
19,Cc1ccc(CN2CCC3(CC2)CCN(C(=O)c2cccnc2)C3)o1,34%
20,O=C(c1ccccc1F)N1CCN(CCCn2cncn2)CC1,32.3%
21,Cc1cnn(CCNc2ncnc3c2CCN(CC2CCOC2)CC3)c1 (stereo unspecified),60%
22,CN(Cc1ccco1)Cc1ccccc1CNC(=O)c1c[nH]nn1,-1.28%

row,SMILES,INHIBITION
1,O=C(C1CCCCC1)N1CCC(n2nc(-c3ccco3)ccc2=O)CC1,40%
2,Cc1cccc(OCC2CCCN(C(=O)Cn3ccccc3=O)C2)c1 (stereo unspecified),13.6%
3,Cc1ccc(C(N)=O)c(N2C[C@H]3OC(=O)N(C4CCCC4)[C@H]3C2)n1,-14.1%
4,O=C(CNC(=O)c1ccoc1)NCCOc1ccc2c(c1)CCC2,-112%
5,O=C1CCC2(CCC(NCc3ccsc3)CC2)N1Cc1ccccc1 (stereo unspecified),29.7%
6,Cc1cnc(C(=O)N2CCCC(Cn3cc(C4CC4)nn3)C2)cn1 (stereo unspecified),-66.7%
7,CC(SCC(=O)N(C)CC(=O)NC1CC1)c1ccccc1F (stereo unspecified),85.7%
8,CSc1ccccc1CN1C[C@H]2CC[C@@H](C1)N(CC1CC1)C2=O,28.3%
9,CN1CCc2[nH]nc(C(=O)N3CCCC4(CC3)CNC(=O)O4)c2C1 (stereo unspecified),46.1%
10,O=C(NC1CC1)N1CC[C@H]2[C@H]1CCN2c1ncccn1,-4.82%
11,O=S(=O)(C1CC1)N1C[C@@H]2CN(Cc3ccoc3)CCO[C@@H]2C1,-64.1%
12,O=C(c1ccoc1)N1C[C@@H]2[C@@H](C1)OCC(=O)N2Cc1cccnc1,16.8%
13,COCCO[C@H]1CCN(c2ccc(C)nn2)[C@H]1Cc1cccnc1,5.68%
14,CC(C)N(C)Cc1cnc2n1CCN(Cc1ccsc1)C2,21.4%
15,CC(C)NC(=O)COc1cccc(-c2nc(C(C)C)no2)c1,26.8%
16,COc1ccccc1[C@@H]1CN(Cc2ccncc2)C[C@H]1C(=O)O,-21.8%
17,Cn1cnnc1C1CCCN(C(=O)NCc2ccccc2)C1 (stereo unspecified),-33.7%
18,O=C(Cn1ccc2ccc(Cl)cc21)NCc1ccc(C(=O)O)cc1,-6.42%
19,O=C(CCCn1cncn1)NC1(c2cccc(Br)c2)CC1,27.5%
20,COCCN1CCc2cc(C(=O)O)c(-c3ccoc3)nc2CC1,42.7%
21,CC(C)NC(=O)N1CCC2(COCc3cnc(N4CCOCC4)nc32)C1 (stereo unspecified),-18.4%
22,Cc1nc(C)c2c(n1)CCN(Cc1nccn1C)CC2,45.7%

row,SMILES,INHIBITION
1,CCc1ncc2c(n1)CN(CC(=O)Nc1cc(C)on1)CC2,-7.31%
2,Cn1ccc(C(=O)NC2CCC23CCN(Cc2cccnc2)CC3)c1 (stereo unspecified),23.5%
3,O=C(Cc1ccccc1)N1CCCC2(COCCN(CC3CC3)C2)C1 (stereo unspecified),19.5%
4,O=C(Cc1ccc2c(c1)OCO2)N1CCN(c2ccncc2)CC1,49%
5,O=C(Cn1cccn1)N(CCO)CCSc1ccc(Cl)cc1,24.7%
6,CCc1ncc(C(=O)NCCN(C)S(C)(=O)=O)cn1,43.2%
7,COc1cccc(CNC(=O)CC2CSc3nc(C)c(C)c(=O)n32)c1 (stereo unspecified),27%
8,COc1ccc(CN2C[C@@H](N(C)Cc3ccco3)[C@H]3OCCC[C@H]32)cc1,31.8%
9,CCN1Cc2c(C(=O)NC(C)C)ncn2-c2ccccc2S1(=O)=O,31.1%
10,CN(C)S(=O)(=O)c1ccc(CN2CCCC2c2cccs2)o1 (stereo unspecified),22.3%
11,Cc1ccccc1OC1CCN(CC(=O)Nc2c(C)nn(C)c2C)CC1,52.5%
12,O=C(NCC1(N2CCOCC2)CCSC1)Nc1ccncc1 (stereo unspecified),18.6%
13,Cc1ncsc1CCN(C)C(=O)c1c(O)cccc1O,25.1%
14,Cc1cccc(-c2cc(-c3c(C)nn(CCO)c3C)c(C#N)c(N)n2)c1,-13.2%
15,CCCS(=O)(=O)N1C[C@@H]2CN(Cc3ccco3)CCO[C@@H]2C1,-32.6%
16,Cc1nc2c(c(=O)[nH]1)CN(Cc1ccc3c(c1)CCCN3C)CC2,30.5%
17,Cn1cnc(S(=O)(=O)N2C[C@H]3CC[C@@H](C2)N(Cc2cscn2)C3=O)c1,10.5%
18,Cc1cc2c(=O)n(CC(=O)N3CCn4cccc4C3C(C)C)cnc2s1 (stereo unspecified),3.4%
19,Oc1nnc(-c2cccs2)c2sc(N3CCCCC3)nc12,54.3%
20,CC(C)C(=O)N1CCC2(CCN2CC2CC2)C1 (stereo unspecified),8.85%
21,CCCc1nnc(NCCc2noc(C3CC3)n2)o1,16.5%
22,O=C(NCCCc1nc(=O)[nH][nH]1)Nc1cccc(F)c1,48%

row,SMILES,INHIBITION
1,Cc1ccc(N(CCC#N)C(=O)CN2CCCC2c2cccs2)cc1 (stereo unspecified),-3.48%
2,CCCOCC(=O)N1CCc2c(cccc2S(=O)(=O)N2CCOCC2)C1,26.7%
3,Cn1cnnc1CCC(=O)N1CCCC(OCc2cccnc2)C1 (stereo unspecified),51%
4,CCc1noc(C(C)N2CCC(N3CCCCC3)CC2)n1 (stereo unspecified),44.1%
5,CCCc1nc(C)cc(N2CCNC(C(=O)NCc3cccnc3)C2)n1 (stereo unspecified),59.1%
6,CCN(CCCNCc1c(C)nn(C)c1N(C)C)S(C)(=O)=O,0.58%
7,CN1C[C@H]2CC[C@@H](CC1=O)N2C(=O)c1cc2ccccc2[nH]c1=O,-7.53%
8,CCN(Cc1ccoc1)C(=O)NC1CCN(CC=C(C)C)CC1,57.2%
9,CC(C)Cc1nnc(NCc2ccsc2)o1,-54.5%
10,CC(O)CN1CCN(C(=O)c2ccc(N(C)C)nn2)CC1 (stereo unspecified),51.2%
11,Cc1nc(C)n(CC2CCCN(CC(=O)Nc3nnc(C)s3)C2)n1 (stereo unspecified),33.25%
12,Cc1nnc(NC(=O)NCc2ccnc(N(C)C)c2)s1,-39.7%
13,COCCCNS(=O)(=O)c1ccc(N2CCCCS2(=O)=O)cc1,73.4%
14,CS(=O)(=O)NCc1ncn2c1CN(Cc1cccs1)CCC2,-17.9%
15,Cc1cc(Cc2ccc(S(=O)(=O)N3CCOCC3)cc2)c(=O)[nH]n1,19.8%
16,Cc1nn(C)cc1S(=O)(=O)NCC(c1ccccc1Cl)N1CCCC1 (stereo unspecified),13.5%
17,CC(C)Oc1ccccc1NC(=O)N1CCC(n2cncn2)CC1,56.6%
18,Cc1ccc(F)c(S(=O)(=O)N2CCCC2c2ccncc2)c1 (stereo unspecified),45.3%
